Values joined by “and” are separate entries in the source; they are usually repeats but may differ in a detail not shown here. Identical values can stand only once. Results filed as inconclusive are left out. Active and inactive are the calls of the source. Unless noted, calls come from the whole dose curve; as a rule, active = well fitted curve in the direction sought with a large enough effect; inconclusive = small, poorly fitted or top-dose-only effect, or another doubt; inactive = no such curve, though single readings can be large; an effect the other way counts as inactive or inconclusive.
Columns and labels:
[1] = Cell Viability - Jurkat (AID 426;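 active = dose-dependent loss of cell ATP signal giving a full or clear fitted curve, ranked by lower potency value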; note: potency is the fitted concentration of half-maximal effect); conditions: qHTS
Summary of the method: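 Seed 5000 Jurkat E6-1 cells/well; add compound; incubate 40 hr at 37 °C; add CellTiter-Glo; wait 20 min at room temperature; read luminescence. Fit concentration-response with Hill equation for AC50.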

[2] = Cell Viability - Hek293 (AID 427;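 active = compounds whose dose-response curve shows a full or clear partial loss of cell viability, called from curve shape rather than a numeric limit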;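 note: potency is the fitted concentration of half-maximal effect; cells exposed to compound for 40 hours at 37 °C before reading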); conditions: qHTS
Summary of the method: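 HEK293 cells in complete medium were exposed to compound for 40 hr at 37 °C, then cellular ATP was read by CellTiter-Glo luminescence. Data were normalized to DMSO (basal) and 100 uM tamoxifen (100% inhibition), and AC50 came from Hill fits.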

[3] = Cell Viability - HepG2 (AID 433; calls by dose curve;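 note: potency is the fitted concentration of half-maximal effect; potency for ATP loss meaning cytotoxicity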); conditions: qHTS
Summary of the method: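 Cytotoxicity is scored as loss of intracellular ATP in HepG2 cells exposed to compounds for 40 h. Concentration-response curves, normalized to DMSO and 100 uM tamoxifen, give AC50 values.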

[4] = molecular target: Mitogen-activated protein kinase 10 (Mus musculus) (UniProt Q61831); test: JNK3 AlphaScreen Assay (AID 530; active = well fitted curve in either direction with a large enough effect, not every such curve was filed as active;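 note: kinase came from lysate of stimulated human HepG2 cells; signal reports phosphorylation of biotinylated GST-cJun 1-79 at Ser73 with 10 µM ATP; % is set by controls: 0 for no effect and ±100 for the full control effect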); conditions: JNK3 lysate, c-Jun phosphorylation; series mostly up to 57.1 µM
Summary of the method: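 Room-temperature AlphaScreen kinase assay; pre-activated HepG2 lysate as JNK3 source, biotin-GST-cJun(1-79) substrate, 10 uM ATP, compound 15 min preincubation.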

[5] = Cell Viability - H-4-II-E (AID 543); conditions: H-4-II-E rat hepatoma viability; series mostly up to 92.2 µM; note: nearly all actives have a fitted effect of over 35% in size; note: potency is the fitted concentration of half-maximal effect
Summary of the method: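 Here, cytotoxicity is measured in the rat hepatoma line H-4-II-E as loss of intracellular ATP after 40 hr compound treatment, detected by luciferase luminescence.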

[6] = Cellular Toxicity (caspase-3) H-4-II-E (AID 663); conditions: H-4-II-E rat hepatoma; Potency: caspase-3 activation; caspase-3 activation: at 92.2 µM (top of the series), scaled: DMSO 0%, 100 µM tamoxifen 100%; note: potency is the fitted concentration of half-maximal effect;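 for caspase-3 activation: cells exposed to compound for 16 hr before readout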
Summary of the method: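 Apoptosis induction is scored as increased luminescence from caspase 3/7 substrate cleavage in rat hepatoma H-4-II-E cells exposed to compound for 16 hr. Activity is scaled between DMSO and 100 uM tamoxifen.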

[7] = Cell Viability - LYMP1-002 - Assay at 16 hr (AID 948); conditions: LYMP1-002 lymphoblastoid cell viability; series mostly up to 92.2 µM; note: potency is the fitted concentration of half-maximal effect;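 for activity change, negative = cytotoxicity: 0% = DMSO alone and full effect = 92 µM tetraoctylammonium bromide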
Summary of the method: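 Acute cytotoxicity is scored as a concentration-dependent fall in intracellular ATP in a human lymphoblastoid line (LYMP1-002) after 16 hr compound exposure at 37 C, measured by luciferase luminescence.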

[8] = MultiTox-Fluor Cytotoxicity Assay - LYMP1-002 - Live Cells (AID 955); conditions: LYMP1-002 lymphoblastoid live-cell protease fluorescence viability; series mostly up to 46.1 µM; note: potency is the fitted concentration of half-maximal effect
Summary of the method: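 Cytotoxicity in the human lymphoblastoid line LYMP1-002 is measured as loss of live-cell protease activity after 16 h treatment in complete culture medium. AC50 is derived from Hill-equation fits of qHTS concentration-response data.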

[9] = MultiTox-Fluor Cytotoxicity Assay - LYMP1-003 - Live Cells (AID 962); conditions: LYMP1-003 lymphoblastoid cells, MultiTox-Fluor live-cell protease fluorescence; series mostly up to 92.2 µM;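 note: cells exposed to compound for 16 hours at 37 °C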; note: potency is the fitted concentration of half-maximal effect
Summary of the method: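 Cells plated at 2500 per well and incubated 5 hr; compounds added and incubated 16 hr at 37 C; MultiTox-Fluor reagent added for 60 min at room temperature; fluorescence of liberated AFC measured at 405/510 nm.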

[10] = Cell Viability - LYMP2-009 (AID 968); conditions: LYMP2-009 lymphoblastoid cell viability; series mostly up to 92.2 µM;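 note: cells exposed to compound for 24 h at 37 °C; nearly all actives have a fitted effect of over 55% in size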; note: potency is the fitted concentration of half-maximal effect
[11] = Cell Viability - LYMP2-021 (AID 974); conditions: LYMP2-021 lymphoblastoid cells viability; series mostly up to 92.2 µM;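 note: compound exposure lasts 24 hours at 37 °C; nearly all actives have a fitted effect of over 55% in size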; note: potency is the fitted concentration of half-maximal effect; for activity change, negative = cytotoxicity: % is set by controls: 0 for no effect and ±100 for the full control effect
Summary of the method: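 Concentration-response cytotoxicity in a human lymphoblastoid line: 24 hr treatment at 37 C in complete culture medium, tetraoctylammonium bromide as positive control, luminescent ATP quantitation as viability measure.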

[12] = Cell Viability - LYMP2-007 (AID 979); conditions: LYMP2-007 lymphoblastoid cell viability; series mostly up to 92.2 µM;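 note: cells exposed to compound for 24 h before reading; nearly all actives have a fitted effect of over 60% in size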; note: potency is the fitted concentration of half-maximal effect;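 for activity change, negative = cytotoxicity: 0% = DMSO only and the negative end = 92 µM tetraoctylammonium bromide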
Summary of the method: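 Acute toxicity is scored as a concentration-dependent fall in intracellular ATP in human lymphoblastoid cells treated 24 hr at 37 C, measured by luciferase luminescence; Hill-equation modelling yields AC50.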

[13] = Cell Viability - LYMP1-002 - Assay at 24 hr (AID 993); conditions: LYMP1-002 lymphoblastoid cells viability; series mostly up to 92.2 µM; note: potency is the fitted concentration of half-maximal effect; for activity change, negative = cytotoxicity: % is set by controls: 0 for no effect and ±100 for the full control effect
Summary of the method: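 qHTS, LYMP1-002 lymphoblastoid, 24 h cpd, 37 C, CellTiter-Glo ATP luminescence; AC50 via Hill eq.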

[14] = Cellular Toxicity (caspase-3) BJ (AID 658); conditions: BJ fibroblasts, luminescence; Potency: caspase-3 activation; series mostly up to 91.7 µM
Summary of the method: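 Readout: Caspase-Glo 3/7 luminescence increase in BJ cells after 16 hr treatment at 37 °C. Staurosporine and tamoxifen served as positive controls; AC50 values came from Hill modelling of data normalized to DMSO and 10 uM staurosporine.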

[15] = Cellular Toxicity (caspase-3) MRC-5 (AID 659); conditions: MRC-5 cells, luminescence, normalized: DMSO 0%, 10 µM staurosporine 100%; series mostly up to 91.7 µM;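 note: cells exposed to compound for 16 h at 37 °C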
Summary of the method: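 Concentration-dependent caspase 3/7 activation is measured in human normal lung fibroblasts (MRC-5) following 16-hour treatment. AC50 values come from standard Hill-equation modeling of luminescence normalized to DMSO and 10 uM staurosporine.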

[16] = qHTS assay for small molecule agonists of the antioxidant response element (ARE) signaling pathway measured by Nrf2-dependant transcriptional activity - cell viability counter screen (AID 720653; active = well fitted curve in the direction sought with a large enough effect in the repeat runs; an effect the other way counts as inactive or inconclusive; note: potency is the fitted concentration of half-maximal effect; for max response: % is set by controls: 0 for no effect and ±100 for the full control effect); conditions: ARE-bla HepG2 viability, CellTiter-Glo ATP luminescence, 16 h; max response: stronger effect = lower value
Summary of the method: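 Cytotoxicity counter screen: intracellular ATP quantified by CellTiter-Glo luminescence in the same ARE-bla HepG2 plates, after 16 h compound exposure and a 2 h beta-lactamase substrate step.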

[17] = Cell Viability - NIH 3T3 (AID 541); conditions: NIH 3T3 cell viability, qHTS; activity change, negative = cytotoxicity: at 92.2 µM (top of the series); note: nearly all actives have a fitted effect of over 25% in size; note: potency is the fitted concentration of half-maximal effect;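 for activity change, negative = cytotoxicity: plate controls were DMSO alone for no effect and tamoxifen positive control for full effect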
Summary of the method: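 AC50 values reflect concentration-dependent loss of intracellular ATP in NIH 3T3 cells after 40 hr treatment in complete culture medium, quantified by luciferase-based luminescence.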

[18] = Cellular Toxicity (caspase-3) Jurkat (AID 655); conditions: Jurkat caspase-3 activation, luminescence; caspase-3 activation: at 92.2 µM (top of the series), DMSO = 0%, tamoxifen = 100%;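 note: cells exposed to compound for 16 h at 37 °C before reading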
Summary of the method: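 Caspase 3/7 activation is scored as increased luminescence in Jurkat cells cultured with compound for 16 hours in complete medium. AC50 values come from Hill fits of qHTS concentration-response data normalized to DMSO and 100 uM tamoxifen controls.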

[19] = Cellular Toxicity (caspase-3) SHSY5Y (AID 657); conditions: SH-SY5Y caspase-3 activation; series mostly up to 91.7 µM;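 note: cells exposed to compound for 16 hours at 37 °C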
Summary of the method: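 Cells plated and incubated 5 h at 37 °C, dosed over a concentration range, incubated 16 h, then given Caspase-Glo 3/7 reagent for 1 h at room temperature before luminescence reading. Staurosporine (10 uM) defined full stimulation.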

[20] = Cellular Toxicity (caspase-3) SK-N-SH (AID 661); conditions: SK-N-SH caspase-3 activation, qHTS; caspase-3 activation: at 91.7 µM (top of the series), DMSO as zero, staurosporine as full; note: potency is the fitted concentration of half-maximal effect
Summary of the method: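 Caspase 3/7 activation is measured as a luminescence increase from aminoluciferin released by substrate cleavage in SK-N-SH cells after 16 hr compound treatment; values are AC50 from concentration-response curves.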

Cc1cc(O)c(C(C)(C)C)cc1Sc1cc(C(C)(C)C)c(O)cc1C
active: Potency [1] 16.3 µM | Potency [2] 33.7 µM | Potency [3] 32.3 µM | Potency [5] 25.1 µM | Potency [6] 31.6 µM | Potency [7] 50.1 µM | Potency [8] 25.1 µM | Potency [9] 39.8 µM | Potency [10] 50.1 µM | Potency [11] 31.6 µM | Potency [12] 31.6 µM | Potency [13] 31.6 µM
inactive: Potency [4]

O=C1OC(O)C(C(Cl)Cl)=C1Cl (stereo not given)
active: Potency [1] 21.3 µM | Potency [10] 25.1 µM | Potency [11] 20 µM | Potency [12] 25.1 µM
inactive: Potency [4] | Potency [14] | outcome [15] | caspase-3 activation [6] 24.6% | max response [16] -27.5%

O=C=Nc1ccc(Cc2ccc(N=C=O)cc2)cc1
inactive: Potency [1] > 92 µM | Potency [2] > 92 µM | Potency [3] > 92 µM | Potency [17] | Potency [5] | Potency [18] | Potency [19] | Potency [14] | outcome [15] | caspase-3 activation [20] 0.0206% | caspase-3 activation [6] 1.23% | Potency [7] | Potency [8] | Potency [9] | Potency [10] | Potency [11] | Potency [12] | Potency [13] | max response [16] -1.3% and -0.206%

CC(=O)Nc1ccc(C(=O)CCl)cc1
inactive: Potency [4] | Potency [18] | Potency [19] | Potency [14] | outcome [15] | caspase-3 activation [20] -5.98%
active: Potency [1] 2.44 µM | Potency [2] 37.9 µM | Potency [3] 40.3 µM | Potency [17] 2 µM | Potency [5] 10 µM | Potency [7] 25.1 µM | Potency [8] 12.6 µM | Potency [9] 31.6 µM | Potency [10] 6.31 µM | Potency [11] 5.01 µM | Potency [12] 6.31 µM | Potency [13] 25.1 µM | Potency [16] 39.8 µM

Nc1ccc2cc3ccccc3cc2c1
inactive: Potency [1] > 92 µM | Potency [2] > 92 µM | Potency [3] > 92 µM | Potency [17] | Potency [5] | Potency [18] | Potency [19] | Potency [14] | outcome [15] | caspase-3 activation [20] -1.26% | caspase-3 activation [6] -0.822% | Potency [7] | Potency [9] | Potency [10] | Potency [11] | Potency [12] | Potency [13] | max response [16] -4.4%

c1cc(OCC2CO2)cc(OCC2CO2)c1 (stereo not given)
inactive: Potency [13] | max response [16] -40% and -11.6%
active: Potency [1] 41.9 µM | Potency [2] 32.9 µM | activity change, negative = cytotoxicity [17] -149% | Potency [5] 39.8 µM | Potency [20] 12.6 µM

C=C(C)c1ccccc1
inactive: Potency [1] > 92 µM | Potency [2] > 92 µM | Potency [3] > 92 µM | Potency [17] | Potency [5] | Potency [18] | Potency [19] | Potency [14] | outcome [15] | caspase-3 activation [20] 0.438% | caspase-3 activation [6] 1.07% | Potency [7] | Potency [8] | Potency [9] | Potency [10] | Potency [11] | Potency [12] | Potency [13] | max response [16] -8.93%

CC[C@]1(O)C[C@H]2CN(CCc3c([nH]c4ccccc34)[C@](C(=O)OC)(c3cc4c(cc3OC)N(C)[C@@H]3[C@](O)(C(=O)OC)[C@H](OC(C)=O)[C@]5(CC)C=CCN6CC[C@]43[C@@H]65)C2)C1
inactive: Potency [4]

From PubChem BioAssay (NCATS)
